TCR activator: activators of T cell receptors; primary human leukocytes, anti-CD3, IL-2 HTRF, 48 h; Potency, µM (top dose mostly 9.22 µM), without a hit: at the highest dose activation of IL-2 secretion, most hits filed as activators; 330,000 tested, under 10 active; AID 504894; active = well fitted activation curve with a large enough effect; also: % of control where 0% means no effect
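Readout: HTRF IL-2, Eu-cryptate/d2 antibody pair, 320nm excitation, 665nm emission. Stimulus: a-CD3 beads, no co-stimulation. Cells: primary human leukocytes. Exposure: 48 hr with compound.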
pAkt inh: inhibitors of Akt phosphorylation; Neuro2A IGF-stimulated pAkt S473 HTRF, 20 min; stronger effect = lower value; activity change, % for hits at 50 µM; 360,000 tested, 0.32% active; in the data active = activity change below about -80%; also: % is scaled to controls: 0 for no effect and ±100 for the full control effect
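Neuro2A cells (4,500/well, DMEM with 0.5% FBS) were treated with compound at a single 50 µM final concentration, stimulated with 6 nM IGF for 20 min at 37 °C, and lysed. Phospho-Akt Ser473 was read by HTRF as 665/615 ratio ×10^4.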
CCT chaperon mod: changes cytosolic chaperonin activity | activity change, % (concentration not given with the values), hits read low | AID 651819 | 360,000 tested, 0.3% active | purified chaperonin ATPase assay, HTRF ADP detection, 30 min; in the data active = activity change below about -30%; also: % is scaled to controls: 0 for no effect and ±100 for the full control effect
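TRiC at 40 or 20 nM final (batch-dependent) in 30 mM Tris pH 7.4, 100 mM KCl, 5 mM MgCl2, 1 mM DTT, with compound at single 76 uM and 10 uM ATP, 30 min at 37 deg C. ADP detected by HTRF Transcreener, 665/615 ratio.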
TSHR antagonist: human thyrotropin receptor antagonism; P16473; TSHR-expressing cells, TSH-stimulated cAMP HTRF, 2 h; stronger effect = lower value; activity change, negative = inhibition, % at 11.5 µM; 330,000 tested, 0.2% active; AID 504810;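 active = activity change below a set negative limit, meaning inhibition stronger than a set level, cut at about -70% in these data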; also: % is scaled to controls: 0 for no effect and ±100 for the full control effect
Target sequence (P16473 whole entry, looked up): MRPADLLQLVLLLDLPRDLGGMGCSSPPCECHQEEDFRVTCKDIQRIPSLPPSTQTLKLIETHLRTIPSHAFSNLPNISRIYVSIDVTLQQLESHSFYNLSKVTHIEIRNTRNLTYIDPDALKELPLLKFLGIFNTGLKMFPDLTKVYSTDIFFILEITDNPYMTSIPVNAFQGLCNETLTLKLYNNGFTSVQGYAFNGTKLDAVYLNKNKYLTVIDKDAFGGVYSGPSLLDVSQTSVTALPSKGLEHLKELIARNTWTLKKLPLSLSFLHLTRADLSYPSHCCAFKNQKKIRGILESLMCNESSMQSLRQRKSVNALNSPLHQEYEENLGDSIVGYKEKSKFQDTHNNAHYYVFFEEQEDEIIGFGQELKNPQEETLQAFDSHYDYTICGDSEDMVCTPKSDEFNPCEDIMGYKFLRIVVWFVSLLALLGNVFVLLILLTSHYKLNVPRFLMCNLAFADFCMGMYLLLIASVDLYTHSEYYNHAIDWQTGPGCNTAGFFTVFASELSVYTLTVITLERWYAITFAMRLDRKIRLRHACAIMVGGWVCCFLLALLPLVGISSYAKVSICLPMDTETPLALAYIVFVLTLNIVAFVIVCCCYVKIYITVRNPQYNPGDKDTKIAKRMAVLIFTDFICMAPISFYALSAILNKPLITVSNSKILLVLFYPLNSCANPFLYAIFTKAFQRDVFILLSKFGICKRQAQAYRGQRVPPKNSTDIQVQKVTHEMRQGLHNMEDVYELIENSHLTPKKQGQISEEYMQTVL
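Freshly harvested TSHR cells receive pin-tooled compound, then EC80 TSH at 4nM final. After 2 hours at 37 deg C, antibody in lysis buffer and cAMP-d2 are added; 30 minutes at ambient temperature precede the HTRF read.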
Numbers without * were called inactive; i = inactive; ? = inconclusive; nt = no result shown; [ ] = dose if it differs, or a comment. Shown are actives, neighbours in structure and some others; about 0.74% of the full set was active somewhere.

SMILES	TCR activator	pAkt inh	CCT chaperon mod	TSHR antagonist
O=C1Nc2ccccc2N=C(c2ccc3c(c2)OCO3)C1N(C(=O)c1ccc2ccccc2c1)C1CC1 (stereo not given)	nt	i	-4.2	nt
CCn1c(SCC(=O)NCc2ccc3c(c2)OCO3)nnc1-c1cccs1	-9.3%	-96.0%*	-0.7	4.2
CCOc1cc(C)c(Cl)cc1S(=O)(=O)N1CCCC1	-2.9%	-118.6%*	0.9	-3.2
COc1cccc(OCCSc2nnc3sc4ccccc4n23)c1	-6.0%	-112.2%*	0.4	-2.1
Cn1c(SCC(=O)Nc2ccccc2O)nnc1-c1ccco1	1.2%	i	-4.2	-7.6
COc1ccc(C(CNC(=O)C2COc3ccccc3O2)N2CCCC2)cc1 (stereo not given)	nt	i	-0.8	1.7
COc1cc(-c2noc(C)c2C(=O)NCCCN2CCOCC2)cc(OC)c1OC	-3.2%	i	-1.9	3.9
O=C(COC(=O)c1cccnc1)Nc1ccccc1	-7.4%[46.1 µM]	i	0.9	-3.7
CCC1CCCCN1CCCCOc1cccc(Cl)c1 (stereo not given)	10.2%	i	-4.8	-1.1
O=S(=O)(NC1CCC(CNS(=O)(=O)c2c(F)cccc2F)CC1)c1ccc2c(c1)OCCO2 (stereo not given)	nt	nt	nt	5.7
CC(C)C(NC(=O)c1ccccc1)C(=O)OCC(=O)N1CCN(c2ccccc2)CC1 (stereo not given)	1.5%	i	3.5	13.1
CC(=O)c1ccc(N(C(=O)CNC(=O)c2ccco2)C(C(=O)NC2CCCC2)c2ccncc2)cc1 (stereo not given)	0.4%	i	2.0	-93.2*
CN(C(=O)COC(=O)c1ccc2c(c1)NC(=O)CS2)C1CCS(=O)(=O)C1 (stereo not given)	0.2%	-108.0%*	-2.5	20.4
CCCCOC(=O)Nc1ccc(OC)cc1S(=O)(=O)N1CCOCC1	-3.2%	-109.5%*	-0.5	0.9
Cc1ccc2c(c1)/C(=N/O)CCS2	4.6%	-113.2%*	0.5	1.4
Cc1cc(Cl)ccc1NC(=O)CCC(=O)O	-9.1%[46.1 µM]	i	-1.6	-1.6
S=C(NCc1ccco1)N/N=C/c1ccc(Cl)cc1	-2.4%[46.1 µM]	i	-2.2	0.5
CCC(=O)N1c2ccccc2[C@@H](N(C(C)=O)c2ccccc2)C[C@H]1C	nt	i	-78.7*	2.9
N#CC1=C(N)N2C(=C(C#N)C1c1ccc(Br)cc1)Nc1ccccc12 (stereo not given)	6.5%[46.1 µM]	i	-7.1	-78.6*
Cc1ccc(CSc2nc3c(cc2C#N)CCC3)cc1	-3.6%	-84.7%*	0.4	4.6
COC(=O)[C@H](CC(C)C)N1Cc2cc(OC)cc(OC)c2-c2ccccc2S1(=O)=O	0.1%[46.1 µM]	i	0.3	3.2
COC(=O)c1ccc(CSc2n[nH]c(=S)s2)o1	0.4%	-100.3%*	2.2	-2.5
COc1c(F)c(F)c(C(=O)O)c(Nc2ccccc2)c1F	3.8%	i	-78.3*	0.1
COc1ccc(S(=O)(=O)NN(C)C)cc1N(C)S(=O)(=O)c1ccc(Cl)cc1	-2.5%[46.1 µM]	i	-0.1	5.2
CCC(/C=C1\Sc2ccc(OC)cc2N1CCO)=C\c1sc2ccc(OC)cc2[n+]1CCO	12.6µM*	i	-27.3	3.4
SMILES	TCR activator	pAkt inh	CCT chaperon mod	TSHR antagonist
CC1=CC(=O)C(C(C)C)=C/C1=N/OS(=O)(=O)c1ccccc1	10.1%	i	3.1	-97.6*
CC(C)Sc1nc2sccc2c(=O)n1-c1ccccc1	-5.2%	i	1.1	-15.6
Cc1nc2c(OCc3ccccc3)cccn2c1CC#N	nt	nt	nt	-9.4
CC(=O)Oc1c(I)cc(I)cc1C(=O)Nc1ccc(Cl)cc1	nt	i	-23.1	-106.4*
O=C(NCCN1CCCCC1)Nc1cccc(C(F)(F)F)c1	nt	i	0.2	0.8
Cc1cc(C(=O)Nc2cccc3c2O[C@@H](CN(C)S(C)(=O)=O)[C@H](C)CN([C@@H](C)CO)C3=O)n(C)n1	2.8%	i	-32.0*	-0.4
Cc1ccc(S(=O)(=O)N(C)c2ccc(NS(C)(=O)=O)cc2)cc1	1.9%	-120.0%*	-0.8	nt
CCOC(=O)N1CCC(NC(=O)c2cc3sccc3n2CC)CC1	-1.9%	i	-1.2	8.7
CC(NC(=O)c1cc(COc2ccc(-n3cncn3)cc2)on1)c1ccc(F)cc1 (stereo not given)	nt	i	1.9	nt
CSc1ccc(CNC(=O)C(C)n2nc(C)c3c(C)n(-c4ccccc4)nc3c2=O)cc1 (stereo not given)	1.2%	i	-2.0	1.5
CSC1=NSC2=NC(=O)/C(=C\c3coc4ccccc4c3=O)C(=N)N12	-1.9%[46.1 µM]	i	-1.9	-91.0*
CC1=CC(=O)C=C(C)C1=NOS(=O)(=O)c1ccccc1	-2.3%	i	-2.3	?
Fc1ccccc1CN1CCCCCCC1	-3.3%	-103.6%*	2.6	11.6
Cc1ccc(O)c(C2=Nc3ccccc3N=C(c3ccco3)C2)c1	-0.1%	?	-2.5	14.3
CC(C)c1nnc(NC(=O)CCC(=O)N2CCN(Cc3ccccc3)CC2)s1	-14.4%	i	-43.4*	-6.4
C/C(=N/O)c1cc(C(C)(C)C)c(O)c(C(C)(C)C)c1	-0.6%	-122.0%*	0.0	-11.5
COCCCn1c(=O)c2sccc2n(Cc2cccc(F)c2)c1=O	nt	i	-1.0	49.8
COc1cccc(-c2nc(CS(=O)(=O)CC(=O)NC3CCCCCC3)c(C)o2)c1	-1.7%	i	0.1	-97.0*
COc1ccc(-n2nnnc2SCC(=O)NC2CCCC2)cc1OC	11.5%	i	0.9	-91.7*
CC(C)N1C(=O)c2ccccc2NC(=O)C1C(=O)NCc1cccc(C(F)(F)F)c1 (stereo not given)	nt	i	nt	nt
O=C(c1ccco1)N1CCC(c2nc(-c3ccccc3Cl)no2)CC1	nt	i	-0.9	-18.7
CC1(C)CC(=O)C2=C(C1)NC(=O)CC2	nt	i	-3.4	nt
Cc1nc2ccccc2c(=O)n1/N=C/c1ccc(O)cc1	nt	i	-0.2	12.0
Cc1ccc(CC(=O)Nc2cc([N+](=O)[O-])ccc2F)cc1	4.5%	i	0.4	-0.4
CCC(=O)NC1=C(Cl)C(=O)C(NC(=O)CC)=C(Cl)C1=O	11.4%	i	-1.2	-85.9*
Nc1ncnc2c1C1(CCCCC1)Cc1ccccc1-2	-16.1%[46.1 µM]	i	-0.5	3.3
O=C(Nc1ccc(OCc2ccccc2)cc1)c1cccc([N+](=O)[O-])c1	0.7%[46.1 µM]	i	-45.8*	2.8
O=C(Nc1nnc(SCc2ccccc2)s1)c1cc2c(s1)CCCC2	-1.5%	?	-60.7*	-6.3

Source: PubChem BioAssay (National Center for Advancing Translational Sciences (NCATS))
